# Source: PubChem
# D1 agonist: Allosteric Agonists of the Human D1 Dopamine Receptor: qHTS | D(1A) dopamine receptor (Homo sapiens), P21728 | HEK293 T-REx D1 cells, calcium flux, agonist mode | activation, % at 2 µM | 360,000 compounds, 1% hits | AID 504660, 2011; in the data active = activation above about 30%; note: 0% is about no effect
# Target sequence (P21728 whole entry, looked up): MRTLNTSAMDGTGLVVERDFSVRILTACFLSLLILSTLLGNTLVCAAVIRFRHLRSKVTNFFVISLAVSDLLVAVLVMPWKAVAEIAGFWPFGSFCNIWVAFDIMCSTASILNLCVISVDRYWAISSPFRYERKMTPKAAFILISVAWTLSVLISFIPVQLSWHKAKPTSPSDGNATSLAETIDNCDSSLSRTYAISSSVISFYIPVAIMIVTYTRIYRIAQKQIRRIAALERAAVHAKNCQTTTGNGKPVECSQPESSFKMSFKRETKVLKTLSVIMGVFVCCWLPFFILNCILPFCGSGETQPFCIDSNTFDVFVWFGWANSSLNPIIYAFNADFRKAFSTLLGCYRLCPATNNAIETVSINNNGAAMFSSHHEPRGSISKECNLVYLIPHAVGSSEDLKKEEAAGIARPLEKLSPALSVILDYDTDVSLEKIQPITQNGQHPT
#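 Inducible HEK293 T-REx D1 cells, force-coupled to calcium signalling, were plated at 4000 cells/well with tetracycline and held overnight at 30 C. After no-wash calcium dye loading, compound-evoked calcium rise over 180 s flagged agonists.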
# D3 antag: qHTS of D3 Dopamine Receptor Antagonist: qHTS; D(3) dopamine receptor (Homo sapiens), P35462; max response, negative = inhibition, %; AID 652054, 2013; 360,000 compounds, 2.5% hits; D3R cells, DiscoveRx beta-arrestin luminescence, antagonist mode; hits give low values; in the data active = max response below about -50%; inconclusive = no clear call, values can overlap the other calls; note: % is set by controls: 0 for no effect and ±100 for the full control effect
#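 Cells plated overnight at 1500 cells/well, then exposed to library compounds with dopamine controls for 90 minutes at 37 degrees C. DiscoveRx reagent added for 30–60 minutes at room temperature; luminescence read, quantitative HTS format.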
# D1 PAM: Potentiators of Human D1 Dopamine Receptor: qHTS; HEK293 TREx D1 cells, calcium flux, dopamine EC20 potentiation; 360,000 compounds, 0.036% hits; potentiation, % at 10 µM; D(1A) dopamine receptor (Homo sapiens), P21728; in the data active = potentiation above about 30%; note: 0% is about no effect
# D1 antagonist: Antagonist of Human D 1 Dopamine Receptor: qHTS | activity change, negative = inhibition, % at 10 µM | 360,000 compounds, 3.2% hits | HEK293 TREx D1 cells, calcium flux, dopamine EC80; hits give low values; in the data active = activity change below about -30%; note: % is set by controls: 0 for no effect and ±100 for the full control effect
#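 Tetracycline-induced HEK293 T-REx cells with force-coupled D1 receptor were loaded with a no-wash calcium dye. Compound was added after a 10 s baseline and read kinetically for 180 s; EC80 dopamine was then added and calcium flux followed another 180 s.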
# D3 ag: qHTS of D3 Dopamine Receptor Agonist: qHTS; D3R DiscoveRx beta-arrestin cells, luminescence, 90 min; max activation, %; 410,000 compounds, 0.58% hits; in the data active = max activation above about 30%; note: 0% is about no effect
#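 Agonist mode: compounds and dopamine controls were applied to plated cells for 90 min at 37 degrees C after an overnight attachment at 1500 cells/well. Luminescent read-out followed 30 - 60 minutes at room temperature with DiscoveRx detection reagent.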
# * = called active by the depositor; u = inconclusive; x = no result shown; ! = not active in a repeat. Compounds with a hit are over-represented: about 6.1% of the library has one in this group of screens.
SMILES,D1 agonist,D3 antag,D1 PAM,D1 antagonist,D3 ag
C=CCSc1nc2ccccc2n2cnnc12,0,7,2,-1,0
COc1ccc(C2/C=C\CN(S(=O)(=O)c3ccc4ccccc4c3)CC(=O)N2Cc2ccc(F)cc2)cc1 (stereo unspecified),12,0,0,-1,0
CCOC(=O)/C(C#N)=C/C=C1/C=CC=CN1C,6,4,-2,6,-17
COCCNC(=O)/C(C#N)=C/c1cc(C(C)C)c(OC)cc1C,0,-77*,-8,-22,-40
COc1ccc(C(=O)Nc2cccc(-c3cn4ccsc4n3)c2)c(OC)c1,0,x,-3,-17,63*
O=C1C2CCCN2C(=O)N1CCCN1CCN(c2cccc(Cl)c2)CC1 (stereo unspecified),8,-50*,-9,-10,-13
CCCCCCCCOC(=O)c1c(CSC(=N)N)n(C)c2cc(Br)c(OC(C)=O)cc12,5,21,10,16,3
CCN(CC)c1ccc2cc(-c3nc(-c4cccs4)no3)c(=O)oc2c1,278*,x,-4,-28,1
COc1ccc(C(=O)CCN2CCc3cc(OC)c(OC)cc3C2)cc1,0,-59*,-5,1,-19
Cc1cc(=O)oc2cc(OCC(=O)N3CCCc4ccccc43)ccc12,2,23,-8,-35*,0
CCCN1CCN(CC2=C(C(=O)OCC)C(c3ccc(Cl)cc3)NC(=O)N2)CC1 (stereo unspecified),3,x,-2,-18,-19
S=C(N/N=C/c1cccc2ccccc12)Nc1cccc(Cl)c1,4,-54*,-2,8,-12
O=C(CSc1nnc(CNC(=O)c2cccc(F)c2)n1-c1ccccc1)Nc1ccccc1F,0,x,-4,-8,-5
C=CCc1cc(OC)ccc1OCC(O)CN1CCN(c2ccc(OC)cc2)CC1 (stereo unspecified),6,u,-3,-7,18
CCOC(=O)c1c(C)n(-c2ccc(C)cc2)c2ccc(OCC(O)CNCCCO)cc12 (stereo unspecified),18,-25,11,52,-7
COc1ccc(-c2ccc(OC)c([C@H]3[C@@H]4C=CCC[C@@]4(C)C(=O)N3Cc3ccccc3)c2)cc1OC,9,-2,-3,14,-2
CCCOc1ccc(NC(=O)CNC(=O)c2cc(OC)cc(OC)c2)cc1OCCC,1,-58*,7,-5,-20
COc1ccccc1CN1[C@@H](CC(=O)O)c2ccccc2S1(=O)=O,x,-54*,x,x,8
COc1ccc(NC(=S)N(CCCN2CCOCC2)Cc2ccco2)cc1,2,-1,-11,-9,-5
Cc1ccc(NC(=O)c2cc(S(=O)(=O)N3CCCCC3)c[nH]2)cc1N(C)C,3,x,-2,2,-13
CCN(CC)S(=O)(=O)c1ccc(/C=C/C(=O)O)cc1,2,4,-2,4,-4
Cc1ccc(N2C(=O)N(CC(=O)NC(c3ccccc3)c3ccccc3)C(=O)C2C)cc1 (stereo unspecified),9,2,-2,-12,2
COc1ccccc1CNc1nc2c(S(=O)(=O)c3ccccc3)nnn2c2ccc(Cl)cc12,1,x,4,15,-1
COc1ccc(C2C(C(C)=O)=C(C)N=c3s/c(=C\c4cc(C)n(C)c4C)c(=O)n32)c(OC)c1 (stereo unspecified),121*,15,-7,-13,-5
Nc1ccccc1N=Nc1ccccc1N,-1,u,-2,-26,-27
SMILES,D1 agonist,D3 antag,D1 PAM,D1 antagonist,D3 ag
O=C(c1ccc2c(=O)n3c(nc2c1)CCCCC3)N1CCN(c2ccc(F)cc2)CC1,1,3,-11,-50*,4
CC(C)[C@H](CN1CCC[C@H]1CN1C(N)=NC[C@@H]1Cc1ccccc1)N1C[C@@H](Cc2ccccc2)N(CCc2ccc(Cl)c(Cl)c2)C1=N,x,-29,x,x,-11
COc1ccc(N2CCN(S(=O)(=O)CCNC(=O)c3ccco3)CC2)cc1,2,-3,1,9,1
CC(=O)c1cccc(NC(=O)C2=CC(c3ccc4c(c3)OCO4)=NS(=O)(=O)N2C)c1,2,-62*,-1,-10,-21
Cc1ccc2nc(/C(C#N)=C/c3ccc(-c4ccc(F)cc4F)o3)[nH]c2c1,219*,x,8,1,-14
O=c1c2cc([N+](=O)[O-])ccc2sn1-c1ccccc1,x,-94*,x,x,-19
CCc1ccc(NC(=O)CSC2=C(C#N)C(c3ccco3)C3=C(CCCC3=O)N2)cc1 (stereo unspecified),0,-18,-11,-61*,2
O=C(CSc1nnc(-c2ccco2)o1)NC(=O)Cc1ccccc1,4,-15,-3,5,-6
CCC12CN(S(=O)(=O)c3ccc(C)cc3)CC(CC)(CN(S(=O)(=O)c3ccc(C)cc3)C1)C2=O,4,-16,6,5,-4
CCN(CC)C(=O)c1sc2c(c1C)c(=O)n(CCc1ccccc1)c(=O)n2Cc1ccc(F)cc1Cl,0,x,0,8,-2
COc1cc(NC(=O)c2cc(-c3cccc(Cl)c3)on2)c(OC)cc1Cl,20,x,-2,-1,-3
CCc1ccccc1N1CC(c2nc3ccccc3n2CCCCOc2ccccc2OC)CC1=O (stereo unspecified),60*,x,0,-7,-20
CCOc1ccc(N2C(=O)/C(=C/c3cccs3)N(C)C2=S)cc1,7,10,-8,-37*,4
CCOC(=O)C1(CC2CC2)CCN(Cc2ccc(OC)cc2F)CC1,13,-68*,-6,13,-18
CCCCC/C=C/C1=CC(=O)C[C@H](c2ccc3c(c2)OCO3)C1,2,-1,2,x,51*
Oc1c(C=Nc2ccccc2)sc2ccccc12,1,-19,0,0,-6
O=C(N/N=C/c1ccccc1)c1[nH]c2ccc(Br)cc2c1-c1ccccc1,2,-89*,3,-5,-19
NC(N)=NS(=O)(=O)c1ccc(N)cc1,1,-54*,-2,-75*,-90
CCCSc1cc(NCCOC(C)=O)c([N+](=O)[O-])c2nonc12,1,4,1,7,3
CN(CC(=O)Nc1cccc(F)c1)C(=O)/C=C/c1cc(Br)ccc1OC(F)F,2,-54*,-5,11,-9
CCOc1ccc(NC(=O)NCCn2nnc3cc(S(=O)(=O)N(C)C)ccc32)cc1,1,x,-1,-5,6
COc1ccc(C(=O)NNC(=S)NC(=O)C(C)(C)C)cc1,306*,-14,-4,-35*,2
CC(=O)Nc1nonc1-c1nnc(SCc2ccc(F)cc2)n1C,-1,x,0,2,-6
Cc1ccc(C)c(N2CCN(C(=O)C3CCCN(c4ncnc5c4nc4n5CCCCC4)C3)CC2)c1 (stereo unspecified),8,59,3,22,31*
O=C(Nc1cccc(F)c1)c1ccc(S(=O)(=O)N2CCCCC2)cc1,12,1,-8,-43*,-1
Cc1c(C(=O)N(Cc2ccc(N(C)C)cc2)CC2CCCO2)oc2ccc(Cl)cc12 (stereo unspecified),1,x,0,-14,-2
COc1ccc(NC(=O)CCS(=O)(=O)c2ccc(Cl)cc2)cc1,2,1,-4,5,1
